# Laboratory results published in PubChem BioAssay (NCI).
# This is part of a sample that, as a whole, favours compounds with a hit. Of some 83,000 tested, about 20% had one in any assay.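 For each line, cells grew in 96-well plates with the test compound present at a single concentration for 48 hours.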 A number with no mark means an inactive call. The source made the active and inactive calls. How the source made its calls: active means growth percent below 10; inactive means the rest.
# Tests used:
# Assay in all cases: NCI-60 one-dose screen, 48 h (100 = growth as untreated, 0 = no growth, -100 = all killed)
# Settings in all cases: 10 µM unless noted
# NCI-H23 lung = test system: NCI-H23 lung
# NCI-H226 lung = test system: NCI-H226 lung
# NCI-H322M lung = test system: NCI-H322M lung
# HOP-62 NSCLC = test system: HOP-62 NSCLC
# NCI-H460 lung = test system: NCI-H460 lung
# NCI-H522 lung = test system: NCI-H522 lung
# A549/ATCC NSCLC = test system: A549/ATCC NSCLC
# 786-0 renal = test system: 786-0 renal
# COLO 205 colon = test system: COLO 205 colon
# DU-145 prostate = test system: DU-145 prostate
# K-562 leukemia = test system: K-562 leukemia
# MALME-3M melanoma = test system: MALME-3M melanoma
# MDA-MB-231 breast = test system: MDA-MB-231 breast
# RXF 393 renal = test system: RXF 393 renal
# SF-268 CNS = test system: SF-268 CNS
# SF-295 CNS = test system: SF-295 CNS
# SF-539 CNS = test system: SF-539 CNS
# UACC-257 melanoma = test system: UACC-257 melanoma
# M14 melanoma = test system: M14 melanoma
SMILES,growth (NCI-H23 lung),growth (NCI-H226 lung),growth (NCI-H322M lung),growth (HOP-62 NSCLC),growth (NCI-H460 lung),growth (NCI-H522 lung),growth (A549/ATCC NSCLC),growth (786-0 renal),growth (COLO 205 colon),growth (DU-145 prostate),growth (K-562 leukemia),growth (MALME-3M melanoma),growth (MDA-MB-231 breast),growth (RXF 393 renal),growth (SF-268 CNS),growth (SF-295 CNS),growth (SF-539 CNS),growth (UACC-257 melanoma),growth (M14 melanoma)
O=C1NN(C(=O)c2ccccc2)C(c2ccc(Cl)c(Cl)c2)=C/C1=C\c1ccccc1[N+](=O)[O-],-16.9% [6.75 µM] (active),-10.3% [6.75 µM] (active),27.1% [6.75 µM],37.8% [6.75 µM],-25% [6.75 µM] (active),-11.1% [6.75 µM] (active),14.4% [6.75 µM],31.1% [6.75 µM],-79.4% [6.75 µM] (active),25.3% [6.75 µM],15.1% [6.75 µM],56.5% [6.75 µM],49.9% [6.75 µM],7.22% [6.75 µM] (active),49% [6.75 µM],-37.5% [6.75 µM] (active),15.2% [6.75 µM],35.4% [6.75 µM],-28% [6.75 µM] (active)
O=C1Nc2ccccc2/C1=C\c1nc(C2CCN(S(=O)(=O)c3ccc(F)cc3)CC2)n2ccccc12,42%,41.2%,55.5%,47.8%,65%,16.5%,68.1%,-3.81% (active),79.1%,57.1%,56.9%,3.9% (active),32.8%,16.6%,14.2%,46.5%,27.4%,72%,61.5%
CC(C)c1ccc(-c2cnc3nonc3n2)cc1,56.2%,77.5%,65.8%,57.7%,70.5%,20%,53.2%,10.6%,38.1%,30.9%,6.39% (active),61.2%,38.5%,37.7%,62.4%,48.9%,14.5%,52%,7.59% (active)
COc1cc2c(c(OC)c1O)C(=O)C(OC)C(c1ccc(O)c(O)c1)O2 (stereo not given),24.7%,16.8%,37%,42.3%,4.55% (active),-11.9% (active),17.7%,17%,88%,5.45% (active),6.8% (active),52.2%,-8.18% (active),17.1%,24.6%,-6.27% (active),-23% (active),69.1%,-3.36% (active)
COc1cc(C2CC(c3ccc(C)cc3)=NN2C=O)ccc1Oc1nc2c(c(=O)n(C)c(=O)n2C)n1C (stereo not given),85.3%,84%,60.8%,115%,98.6%,98.3%,52%,110%,110%,64.5%,88.3%,87.8%,84.8%,98.6%,58.1%,69.8%,116%,-31.3% (active),77.5%
O=[N+]([O-])c1ccc(N/N=C/c2ccccc2O)nc1,33.9%,83.3%,39.6%,32.7%,15%,9.71% (active),31.4%,21.8%,14.6%,48.7%,21.9%,78.5%,52.3%,38.1%,40.1%,35.2%,42.9%,32%,29.5%
O=c1c2cc(Cl)ccc2oc2ccc(OCCCCCN3CCCCCC3)cc12,87.5%,90.1%,89.6%,79.7%,63%,80.2%,61.2%,70.2%,76.7%,91.9%,34.6%,114%,84.4%,84.4%,87.4%,97.5%,94.1%,83.7%,45.2%
NNC(=O)CSc1nc2scc(-c3ccccc3)c2c(=O)n1-c1ccccc1,101%,84%,122%,91.4%,110%,91.4%,115%,86.8%,107%,111%,89.9%,155%,86.6%,-50.2% (active),85.6%,144%,96.5%,129%,112%
O=[N+]([O-])c1ccc(N/N=C\c2ccc(O)cc2O)nc1,44.9%,85%,39.7%,33.7%,19.6%,10.9%,25.6%,18.4%,65.9%,50.7%,22.4%,57.8%,52.9%,36.3%,37.3%,28.5%,37.5%,41.3%,8.7% (active)
COc1ccc(/C=C(\C#N)c2cc(OC)c(OC)c(OC)c2)cc1,1.46% (active),-8.11% (active),42.8%,24.1%,7.57% (active),5.56% (active),20.8%,18.2%,-69.7% (active),-1.75% (active),,69.1%,38.4%,48.7%,27%,14.1%,8.76% (active),65.7%,8.3% (active)
COc1ccc(C(=O)OC2C(OC3C(O)COC(O[C@H]4C[C@H]5[C@@H]6CC=C7C[C@@H](O)CC[C@]7(C)[C@H]6CC[C@]5(C)[C@H]4[C@H](C)C(=O)CCC(C)C)C3OC(N)=O)OCC(O)C2O)cc1 (stereo not given in full),23.3%,-1.18% (active),53.7%,-22.2% (active),-35.7% (active),-68.7% (active),11.3%,-59.4% (active),-58% (active),32.8%,-45.4% (active),-34.3% (active),-5.1% (active),-64.9% (active),-14.2% (active),-67.2% (active),-80% (active),-63.6% (active),-78.6% (active)
Cc1ccsc1C(=O)CC(=O)C(F)(F)C(F)(F)C(F)(F)F,104%,93.1%,104%,99.4%,114%,112%,99.4%,106%,112%,112%,,105%,96.6%,108%,107%,97.1%,102%,108%,117%
CN1CCCN(CCNc2nccc(-c3c(-c4cccc(O)c4)nc4sccn34)n2)S1(=O)=O,67.1%,72.4%,47.9%,84.4%,40.2%,59.3%,45.8%,42.2%,29.3%,54.7%,,9.87% (active),44.9%,41.3%,71.5%,57.8%,57.8%,36.8%,-0.122% (active)
C=CCN1C(=O)/C(=c2\sc3n(c2=O)C2C(NN=3)N(CC)C(=O)N2CC)c2ccccc21 (stereo not given),26.7%,62.7%,49.4%,32.4%,9.1% (active),-15.9% (active),23.9%,32.3%,-14.2% (active),17%,10%,66%,47.1%,7.25% (active),47.3%,12.9%,4.08% (active),63.3%,14.4%
O=C(CCCCCCN1CC(=O)N2[C@@H](c3ccc(Cl)c(Cl)c3)c3[nH]c4ccccc4c3C[C@H]2C1=O)NO,54%,84.8%,53.5%,54.1%,39.1%,17.8%,79.9%,71.8%,58.9%,56.7%,17.9%,40%,44.4%,36.5%,74.7%,61.8%,52%,65.5%,50.6%
COc1ccc(C2NC(=O)c3cc4c(cc3N2)OCO4)cc1 (stereo not given),8.1% (active),5.1% (active),50.4%,27.8%,5.06% (active),-48.7% (active),18.9%,37.1%,-22.1% (active),7.04% (active),,58.7%,31.3%,-2.15% (active),39.6%,-14% (active),8.24% (active),65.8%,-7.7% (active)
